Screening results deposited in PubChem BioAssay by several laboratories.
Hits are enriched below; roughly 27% of the tested compounds scored in any of these assays.
CYP2C9 inh: blocks human cytochrome P450 2C9; P11712; CYP2C9 Supersomes, luciferin-H conversion, luminescence; inhibition, % at 5 µM; 96,000 compounds, 20% hits; AID 777;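 active means blocking of liver enzyme CYP2C9 beyond about 50% at 5 µM, limit read from the data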
Target sequence (P11712 whole entry, looked up): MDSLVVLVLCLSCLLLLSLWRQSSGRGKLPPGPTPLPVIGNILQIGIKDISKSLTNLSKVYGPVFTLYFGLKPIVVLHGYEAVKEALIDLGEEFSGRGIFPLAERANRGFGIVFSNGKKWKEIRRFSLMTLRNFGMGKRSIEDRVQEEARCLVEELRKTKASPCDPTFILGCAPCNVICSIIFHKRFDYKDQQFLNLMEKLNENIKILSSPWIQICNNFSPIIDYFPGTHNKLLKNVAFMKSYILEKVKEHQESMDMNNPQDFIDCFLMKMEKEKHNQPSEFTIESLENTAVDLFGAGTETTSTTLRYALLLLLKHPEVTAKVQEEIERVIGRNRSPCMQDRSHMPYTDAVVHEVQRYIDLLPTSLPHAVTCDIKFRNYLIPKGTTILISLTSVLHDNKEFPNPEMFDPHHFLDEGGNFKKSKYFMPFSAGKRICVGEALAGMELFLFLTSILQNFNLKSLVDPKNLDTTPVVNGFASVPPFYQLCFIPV
Cav3 T inh: blocks human Cav3.2 T-type calcium channel; B-score at 10 µM; Cav3.2-expressing cells, Fluo-4 calcium fluorescence FDSS; stronger effect = lower value; 100,000 compounds, 4% hits; O95180;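 active means single-dose well whose peak fluorescence ratio is a statistical outlier from its plate by either plate-standardised score or position-corrected B-score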
CYP2C19 inh: inhibitors of human CYP2C19; P33261; inhibition, % at 5 µM; CYP2C19 Supersomes, luciferin-H EGE luminescence, 30 min; 96,000 compounds, 21% hits; AID 778;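 active means CYP2C19 inhibition above a set limit at 5 µM in the primary screen, cut at about 50% in these data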;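 further: plate controls were negative control wells for no effect and 2.5 mM tranylcypromine positive control for full effect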
CYP2C9 act: increases human cytochrome P450 2C9 activity; activation factor at 5 µM; P11712; recombinant CYP2C9, luciferin-H conversion, luminescence; stronger effect = higher value; factor 1 = untreated enzyme, 0 = blocked; AID 1024; 96,000 compounds, 1.4% hits;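 active means activation factor of 2 or more for CYP2C9 at a 5 µM dose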;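 further: 0 = sulfaphenazole-blocked wells and 1 = vehicle-only wells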
CYP2C19 act: cytochrome P450 2C19 (human) activation; P33261; recombinant CYP2C19, luciferin-H EGE luminescence; stronger effect = higher value; 0 = fully inhibited enzyme, 1 = untreated enzyme; activation factor at 5 µM; 96,000 tested, under 10 active;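 active means activation factor of at least 2 at 5 µM in the primary screen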;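 further: 0 = wells with 2.5 mM tranylcypromine and 1 = vehicle-only wells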
Active calls of the source: *.

`COC(=O)c1ccc(CSc2nc3cc(Cl)ccc3s2)o1` gave CYP2C9 inh 10.9, Cav3 T inh -0.325, CYP2C19 inh 5.4, CYP2C9 act 0.9 and CYP2C19 act 0.9.
For CCOc1ccc(NC(=O)CCNS(=O)(=O)c2ccc(Br)s2)cc1 the results were CYP2C9 inh -41.2, Cav3 T inh -0.00316, CYP2C19 inh 7.0, CYP2C9 act 1.4 and CYP2C19 act 0.9.
`Cc1cccc(C)c1NC(=O)CSc1nnc(Cn2nnc(-c3ccccc3)n2)n1-c1ccccc1` gave CYP2C9 inh 92.2*, Cav3 T inh -6.19*, CYP2C19 inh 74.5*, CYP2C9 act 0.1 and CYP2C19 act 0.3.
For CC(=O)N1CCC(=O)N(C(C)C)c2ccccc21 the results were CYP2C9 inh 4.1, Cav3 T inh 0.359, CYP2C19 inh -7.0, CYP2C9 act 1 and CYP2C19 act 1.1.
`COc1ccc(NC(=O)C2CCCN2S(=O)(=O)c2cccc3cccnc23)c(OC)c1` (centres undefined) gave CYP2C9 inh 91.8*, Cav3 T inh 0.715, CYP2C19 inh 31.1, CYP2C9 act 0.1 and CYP2C19 act 0.7.
For COc1cc(CC(=O)NCc2ccco2)cc(OC)c1OC the results were CYP2C9 inh -6.3, Cav3 T inh 0.327, CYP2C19 inh 20.8, CYP2C9 act 1.1 and CYP2C19 act 0.8.
For Cc1ccc(SCCC(=O)NCc2ccco2)cc1 the results were CYP2C9 inh 69.2*, Cav3 T inh -1.49, CYP2C19 inh 37.7, CYP2C9 act 0.3 and CYP2C19 act 0.6.
CCOC(=O)c1sc(NS(=O)(=O)c2cc(C)ccc2C)nc1C was read as CYP2C9 inh 94.0*, Cav3 T inh -2.96, CYP2C19 inh 44.8, CYP2C9 act 0.1 and CYP2C19 act 0.6.
For O=C(CCC(=O)Nc1ccc(Oc2ccccc2)cc1)NCCO the results were CYP2C9 inh 9.1, Cav3 T inh -0.0203, CYP2C19 inh 8.4, CYP2C9 act 0.9 and CYP2C19 act 0.9.
CC(O)[C@H]1CN=C(N)N1CCCCC1CCCCC1 (some centres undefined) was read as Cav3 T inh 2.11.
`Cc1c(NC(=O)c2cc(CC(C)C)on2)c(=O)n(-c2ccccc2)n1C` gave CYP2C9 inh 13.7, Cav3 T inh -0.0102, CYP2C19 inh 5.5, CYP2C9 act 0.9 and CYP2C19 act 0.9.
`O=S(=O)(c1ccc(Cl)s1)N1CCC(Cc2ccccc2)CC1` gave CYP2C9 inh 67.8*, Cav3 T inh -1.57, CYP2C19 inh 25.0, CYP2C9 act 0.3 and CYP2C19 act 0.8.
O=C1CCc2cc(S(=O)(=O)N3CCCC3C(=O)N3CCN(c4ccccc4)CC3)ccc2N1 (centres undefined) was read as CYP2C9 inh 58.7*, CYP2C19 inh -7.1, CYP2C9 act 0.4 and CYP2C19 act 1.1.
`COc1cccc(NC(=O)CCCn2c(=O)[nH]c3ccccc3c2=O)c1` gave CYP2C9 inh 72.2*, Cav3 T inh 0.233, CYP2C19 inh 25.0, CYP2C9 act 0.3 and CYP2C19 act 0.8.
CCC(CO)NCCNC(CC)CO (centres undefined) was read as CYP2C9 inh -9.5, CYP2C19 inh -9.8, CYP2C9 act 1.1 and CYP2C19 act 1.1.
`O=C(Cn1cnc2c(oc3ccccc32)c1=O)NCCc1ccccc1` gave Cav3 T inh 0.0895.
Screening CCOC(=O)N1CCN(C(=O)c2ccc3c(c2)N(CC)CCS3)CC1 returned CYP2C9 inh 78.0*, Cav3 T inh 0.521, CYP2C19 inh 3.5, CYP2C9 act 0.2 and CYP2C19 act 1.
For CN(CCNC(=O)C1CC(=O)N(c2ccc(F)c(Cl)c2)C1)Cc1ccccc1 (centres undefined) the results were CYP2C9 inh -29.3, CYP2C19 inh 4.0, CYP2C9 act 1.3 and CYP2C19 act 1.
Screening Cc1c(Cl)cccc1NC(=O)C1NC(=O)CC1c1ccccc1 (centres undefined) returned CYP2C9 inh 45.5, CYP2C19 inh 80.6*, CYP2C9 act 0.5 and CYP2C19 act 0.2.
COc1ccc(-c2cc(C(=O)Nc3c(C)nn(Cc4ccccc4Cl)c3C)no2)cc1 was read as CYP2C9 inh 44.3, Cav3 T inh -3.17, CYP2C19 inh 18.4, CYP2C9 act 0.6 and CYP2C19 act 0.8.
For CCCCC(c1nnnn1CCOC)N1CCN(Cc2ccccc2)CC1 (centres undefined) the results were Cav3 T inh 0.59.
For O=C(NCCc1ccccc1)c1cccnc1N1CCCCCC1 the results were CYP2C9 inh 60.7*, Cav3 T inh 0.613, CYP2C19 inh 72.4*, CYP2C9 act 0.4 and CYP2C19 act 0.3.
For COc1ccc(Cl)cc1C(=O)Nc1ccc(S(=O)(=O)N2CCCC2)cc1 the results were CYP2C9 inh 9.9, CYP2C19 inh -20.6, CYP2C9 act 0.9 and CYP2C19 act 1.2.
For CCCCCCCc1c(C)nc(N2CCOCC2)[nH]c1=O the results were CYP2C9 inh 74.2*, Cav3 T inh 0.0204, CYP2C19 inh 50.6*, CYP2C9 act 0.3 and CYP2C19 act 0.5.
For CCOCCCNC(=O)C(c1ccc(C)cc1)N(Cc1ccc2c(c1)OCO2)C(=O)CNC(C)=O (centres undefined) the results were Cav3 T inh 0.268.
Screening Nc1ccccc1-c1nnc(SCc2ccccc2Cl)[nH]c1=O returned CYP2C9 inh 87.6*, Cav3 T inh -0.566, CYP2C19 inh 43.2, CYP2C9 act 0.1 and CYP2C19 act 0.6.
`CCN1C(=O)N/C(=C/c2ccc(Sc3ccc(C)cc3)o2)C1=O` gave CYP2C9 inh -6.3, Cav3 T inh -1.1, CYP2C19 inh -13.1, CYP2C9 act 1.1 and CYP2C19 act 1.1.
CCN1CCN(C(=O)C2c3cc(OC)c(OC)cc3C(=O)N(C)C2c2ccc(SC)cc2)CC1 (centres undefined) was read as Cav3 T inh 0.0533.
Screening CC(=O)c1cccc(NC(=O)C2CCN(S(C)(=O)=O)CC2)c1 returned CYP2C9 inh -4.6, Cav3 T inh 0.331, CYP2C19 inh 15.1, CYP2C9 act 1 and CYP2C19 act 0.8.
`O=C(Cc1csc(Nc2nc(=S)[nH]c3ccccc23)n1)NCc1ccccc1Cl` gave CYP2C9 inh 82.6*, Cav3 T inh -0.232, CYP2C19 inh 34.8, CYP2C9 act 0.2 and CYP2C19 act 0.7.
For CCCCCCCOc1ccc(OC(=O)c2ccncc2)cc1 the results were CYP2C9 inh 22.8, Cav3 T inh 0.818, CYP2C19 inh 9.6, CYP2C9 act 0.8 and CYP2C19 act 0.9.
Screening COC(=O)C1=C(CSc2nncn2C)NC(=O)NC1c1cc(C)ccc1C (centres undefined) returned CYP2C9 inh -8.2, Cav3 T inh 0.159, CYP2C19 inh 1.7, CYP2C9 act 1.1 and CYP2C19 act 1.
Screening CCCn1c(SCC(=O)Nc2nnc(CC)s2)nnc1-c1ccco1 returned CYP2C9 inh 46.2, Cav3 T inh 1.15, CYP2C19 inh 10.5, CYP2C9 act 0.5 and CYP2C19 act 0.9.
Screening CCCCCn1c(C(C)NC(=O)CCC)nc2ccccc21 (centres undefined) returned CYP2C9 inh 9.1, Cav3 T inh 0.742, CYP2C19 inh -1.2, CYP2C9 act 0.9 and CYP2C19 act 1.
